This passage reports growth inhibition results from PubChem BioAssay (NCI).

Assay [1] in a line: NCI Yeast Anticancer Drug Screen. Data for the rad50 strain (AID 155).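 Further: 0% = growth of vehicle-only cultures of the same strain.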 Conditions: S. cerevisiae rad50 strain growth inhibition, active compounds read high. In outline:
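Genetically altered yeast (DNA repair pathway); compound treatment; growth inhibition vs vehicle ctrl.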

The nature of assay [2]: NCI Yeast Anticancer Drug Screen. Data for the mec2-1 strain (AID 157). To be noted: S. cerevisiae mec2-1 strain, active compounds read high. In outline: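 Cells of the genetically defined mec2-1 yeast strain are incubated with test compound. Inhibition of growth is calculated against vehicle-treated controls.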
Assay [3] can be described thus: NCI Yeast Anticancer Drug Screen. Data for the sgs1 mgt1 strain (AID 161).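 Further: 0% = growth of cultures given vehicle only.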 To be noted: S. cerevisiae sgs1 mgt1 strain, active compounds read high. In short, it runs like this: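 Inhibition of yeast growth, normalised to vehicle-treated controls, is reported for a strain bearing genetic alterations in DNA damage repair.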
Assay [4] is described as follows: NCI Yeast Anticancer Drug Screen. Data for the bub3 strain (AID 167). Conditions: S. cerevisiae bub3 mutant strain, active compounds read high. In short, it runs like this: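 Yeast carrying a defined mutation is treated with each compound, and growth is compared with that of vehicle-exposed cells to give inhibition.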
The nature of assay [5]: NCI Yeast Anticancer Drug Screen. Data for the mlh1 rad18 strain (AID 175). Conditions: S. cerevisiae mlh1 rad18 strain growth inhibition, active compounds read high. In short, it runs like this:
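Compound-treated yeast growth, normalised to vehicle controls. Strain bears defined DNA repair mutations.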

Assay [6] in a line: NCI Yeast Anticancer Drug Screen. Data for the cln2 rad14 strain (AID 165).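 Further: 0% = growth equal to vehicle treated cultures.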 To be noted: S. cerevisiae cln2 rad14 strain, active compounds read high. In short, it runs like this: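 The screen exposed genetically defined yeast (cln2 rad14) to test compounds and scored growth inhibition relative to vehicle-treated controls.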
Setting [7] is: at 5.0 µM (retest, dose inferred, filed as 0.5).
Setting [8] is: at 50.0 µM (retest, dose inferred, filed as 5.0).

Values joined by “and” are separate entries in the source; they are usually repeats but may differ in a detail not shown here. Equal values may be shown once. About 79,000 compounds went through this panel and 15% of them were active in at least one assay; those are over-represented in the sample as a whole. Values without a mark were called inactive. Active and inactive are the calls of the source. No stated cut-off is given here; in the data, active means growth inhibition above about 70%; inactive means the rest.

`Clc1ccc(-c2cc(=[N+]3CC[N+](=c4cc(-c5ccc(Cl)cc5)ss4)CC3)ss2)cc1`: the growth inhibition in assay [1] (setting [7]) is 8%; in assay [1] (setting [8]) it was 3%; in assay [1] (at 50.0 µM), 98.3% (active); in assay [2] (setting [7]) it was -158%; in assay [2] (setting [8]) it was -3%; in assay [2] (at 50.0 µM) it was 98.2% (active). The growth inhibition in assay [3] (setting [7]) was 2%; in assay [3] (setting [8]), 4%; in assay [3] (at 50.0 µM) it was 98.9% (active); in assay [4] (setting [7]), 3%; in assay [4] (setting [8]), -2%; in assay [4] (at 50.0 µM) it was 98% (active). Also, the results for the growth inhibition in assay [5] (setting [7]), in assay [5] (setting [8]) and in assay [5] (at 50.0 µM) were 7%, 4% and 98.5% (active), respectively.
As for `NC(CS)C(=O)O` (stereo not drawn), the growth inhibition is -4.8% and 31.9% and -26% in assay [1] (at 50.0 µM); -7.5% and -9.05% and -3.1% in assay [2] (at 50.0 µM); -7.95% and 28.4% and -35.2% in assay [3] (at 50.0 µM); -0.4% and 7.6% and -1.55% in assay [6] (at 50.0 µM); -17.2% and 25.6% and -38.2% in assay [4] (at 50.0 µM); -8.1% and 13.2% and 1.75% in assay [5] (at 50.0 µM).
As to `ClCCN(CCCl)CCN1c2ccccc2Sc2ccc(Cl)cc21`, the growth inhibition in assay [1] (setting [7]) was 0%; in assay [1] (setting [8]), 69%; in assay [1] (at 50.0 µM), 99% (active); in assay [2] (setting [7]) it was 1%; in assay [2] (setting [8]) it was 75% (active); in assay [2] (at 50.0 µM), 96.2% (active). Besides, the growth inhibition in assay [6] (setting [7]) was -1%; in assay [6] (setting [8]) it was 49%; in assay [6] (at 50.0 µM) it was 98.5% (active); in assay [4] (setting [7]) it was -2%; in assay [4] (setting [8]) it was 80% (active); in assay [4] (at 50.0 µM), 97.1% (active). Moreover, the growth inhibition is 3% in assay [5] (setting [7]), 95% (active) in assay [5] (setting [8]) and 98.9% (active) in assay [5] (at 50.0 µM).
`FC(F)(F)c1nnn[n-]1.[Au+].c1ccc([PH+](c2ccccc2)c2ccccc2)cc1`: the growth inhibition is 99% (active) in assay [1] (setting [7]); 97% (active) in assay [1] (setting [8]); 97.6% (active) in assay [1] (at 50.0 µM); 100% (active) in assay [2] (setting [7]); 97% (active) in assay [2] (setting [8]); 97.2% (active) in assay [2] (at 50.0 µM). For the same compound, the growth inhibition is 99% (active) in assay [3] (setting [7]); 98% (active) in assay [3] (setting [8]); 95.6% (active) in assay [3] (at 50.0 µM); 98% (active) in assay [4] (setting [7]); 97% (active) in assay [4] (setting [8]); 96.3% (active) in assay [4] (at 50.0 µM). Further, the growth inhibition is 99% (active) in assay [5] (setting [7]), 97% (active) in assay [5] (setting [8]) and 94.7% (active) in assay [5] (at 50.0 µM).
Consider `CCN(CCCl)c1ccc(/C=C/C2=[N+](C)c3ccccc3C2(C)C)c(C)c1`, for which the growth inhibition in assay [1] (setting [7]) was -5%; in assay [1] (setting [8]), 98% (active); in assay [1] (at 50.0 µM), 62%; in assay [2] (setting [7]), -1%; in assay [2] (setting [8]), 99% (active); in assay [2] (at 50.0 µM) it was 98.2% (active). For the same compound, the growth inhibition was -8% in assay [3] (setting [7]); 98% (active) in assay [3] (setting [8]); 96.8% (active) in assay [3] (at 50.0 µM); -6% in assay [4] (setting [7]); 99% (active) in assay [4] (setting [8]); 99.2% (active) in assay [4] (at 50.0 µM). Further, the growth inhibition was -1% in assay [5] (setting [7]), 98% (active) in assay [5] (setting [8]) and 60.8% in assay [5] (at 50.0 µM).
Take `ClCC[N+]12CC[N+](CCCl)(CC1)C2`: the growth inhibition in assay [1] (setting [7]) was 59%; in assay [1] (setting [8]), 97% (active); in assay [2] (setting [7]), 50%; in assay [2] (setting [8]), 98% (active); in assay [3] (setting [7]), 86% (active); in assay [3] (setting [8]), 99% (active). The growth inhibition is 75% (active) in assay [6] (setting [7]); 98% (active) in assay [6] (setting [8]); 82% (active) in assay [4] (setting [7]); 98% (active) in assay [4] (setting [8]); 47% in assay [5] (setting [7]); 97% (active) in assay [5] (setting [8]).
Take `CC(=O)Nc1ccccc1[As](O[As](c1ccccc1)c1ccccc1NC(C)=O)c1ccccc1` (stereo not drawn): the growth inhibition in assay [1] (setting [7]) is 39%; in assay [1] (setting [8]), 99% (active); in assay [1] (at 50.0 µM), 99.5% (active); in assay [3] (setting [7]) it was 66%; in assay [3] (setting [8]), 100% (active); in assay [3] (at 50.0 µM) it was 99.5% (active). Besides, the growth inhibition in assay [6] (setting [7]) was 37%; in assay [6] (setting [8]), 99% (active); in assay [6] (at 50.0 µM), 99.4% (active); in assay [4] (setting [7]) it was 11%; in assay [4] (setting [8]) it was 100% (active); in assay [4] (at 50.0 µM) it was 99.5% (active). In addition, the growth inhibition in assay [5] (setting [7]) was 53%; in assay [5] (setting [8]), 99% (active); in assay [5] (at 50.0 µM) it was 99.5% (active).
On to `S=C(SSC(=S)N1CCCCC1)N1CCCCC1`, for which the growth inhibition in assay [1] (setting [7]) is 50%; in assay [1] (setting [8]), 99% (active); in assay [1] (at 50.0 µM), 9.4% and 16.8%; in assay [2] (setting [7]), 55%; in assay [2] (setting [8]), 99% (active); in assay [2] (at 50.0 µM), 13.6% and 5.4%. In addition, the growth inhibition in assay [6] (setting [7]) is 55%; in assay [6] (setting [8]), 99% (active); in assay [6] (at 50.0 µM), 24.9% and 19.5%; in assay [4] (setting [7]), 70% (active); in assay [4] (setting [8]) it was 99% (active); in assay [4] (at 50.0 µM) it was 9.8% and 4.25%. The growth inhibition in assay [5] (setting [7]) is 34%; in assay [5] (setting [8]), 99% (active); in assay [5] (at 50.0 µM) it was 54.8% and 12.6%.
As to `c1ccc2c(c1)[As]=c1ccccc1=[As]2` (stereo not drawn), the growth inhibition in assay [1] (setting [7]) was 65%; in assay [1] (setting [8]), 99% (active); in assay [1] (at 50.0 µM), 89% (active); in assay [2] (setting [7]) it was 95% (active); in assay [2] (setting [8]) it was 99% (active); in assay [2] (at 50.0 µM) it was 91.5% (active). Moreover, the growth inhibition in assay [6] (setting [7]) was 36%; in assay [6] (setting [8]), 99% (active); in assay [6] (at 50.0 µM), 92.1% (active); in assay [4] (setting [7]), 91% (active); in assay [4] (setting [8]) it was 98% (active); in assay [4] (at 50.0 µM), 90.2% (active). For the same compound, the figures for the growth inhibition in assay [5] (setting [7]), in assay [5] (setting [8]) and in assay [5] (at 50.0 µM) were 72% (active), 99% (active) and 91.4% (active), respectively.
For the compound `O=S(=O)([O-])[O-].[OH3+].[OH3+].[OH3+].[Ru+2].c1ccccc1`, the growth inhibition was -39% in assay [1] (setting [7]); -9% in assay [1] (setting [8]); 88.8% (active) in assay [1] (at 50.0 µM); -15% in assay [3] (setting [7]); 20% in assay [3] (setting [8]); 90.5% (active) in assay [3] (at 50.0 µM). Moreover, the growth inhibition in assay [6] (setting [7]) was -9%; in assay [6] (setting [8]), 15%; in assay [6] (at 50.0 µM), 89.6% (active); in assay [4] (setting [7]) it was -11%; in assay [4] (setting [8]), 42%; in assay [4] (at 50.0 µM), 90.7% (active). The growth inhibition was -38% in assay [5] (setting [7]), 30% in assay [5] (setting [8]) and 87.5% (active) in assay [5] (at 50.0 µM).
